These results are taken from PubChem BioAssay (EPA / NIEHS).

Read-out in assay [1]: Thrombomodulin, THBD (gene 7056)
The experiment in a line: BSK_CASM3C_Thrombomodulin: BioMAP Diversity Plus: CASM3C Assay for Thrombomodulin Biomarker Activity (AID 2283051).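 Further: thrombomodulin protein level measured by ELISA 24 h after dosing.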 To be noted: primary human coronary artery smooth muscle cells; actives raise or lower the signal.

Read-out in assay [2]: Tissue Factor, F3 (gene 2152)
Description: BSK_CASM3C_TissueFactor: BioMAP Diversity Plus: CASM3C Assay for Tissue Factor Biomarker Activity (AID 2283052).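 Further: cell surface tissue factor protein level read by ELISA.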 The conditions noted are these: primary human coronary artery smooth muscle cells; actives raise or lower the signal.

Read-out in assay [3]: Interferon-gamma inducible Protein 10 (IP10), CXCL10 (gene 3627)
The experiment in a line: BSK_hDFCGF_IP10: BioMAP Diversity Plus: hDFCGF Assay for Interferon-gamma inducible Protein 10 (IP10) Biomarker Activity (AID 2283053). The conditions noted are these: primary human foreskin fibroblasts; actives raise or lower the signal. A digest of the protocol: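 Cells: human dermal foreskin fibroblasts. Exposure: 24 h post-dosing. Detection: IP-10 ELISA, with values expressed against DMSO controls and fitted in both directions.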

Read-out in assay [4]: Urokinase-type plasminogen activator receptor (uPAR), PLAUR (gene 5329)
Description: BSK_CASM3C_uPAR: BioMAP Diversity Plus: CASM3C Assay for Urokinase-type plasminogen activator receptor (uPAR) Biomarker Activity (AID 2283054).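 Further: cell-surface uPAR protein level quantified by ELISA.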 To be noted: primary human coronary artery smooth muscle cells; actives raise or lower the signal.

Read-out in assay [5]: Vascular cell adhesion molecule 1 (VCAM1), VCAM1 (gene 7412)
The experiment in a line: BSK_CASM3C_VCAM1: BioMAP Diversity Plus: CASM3C Assay for Vascular cell adhesion molecule 1 (VCAM1) Biomarker Activity (AID 2283055).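 Further: VCAM-1 protein level quantified by ELISA on the cells.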 To be noted: primary human coronary artery smooth muscle cells; actives raise or lower the signal.

Read-out in assay [6]: Collagen III, COL3A1 (gene 1281)
Description: BSK_hDFCGF_CollagenIII: BioMAP Diversity Plus: hDFCGF Assay for Collagen III Biomarker Activity (AID 2283056). The conditions noted are these: primary human foreskin fibroblasts; actives raise or lower the signal. A digest of the protocol:
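Human foreskin primary fibroblasts were exposed to test chemicals for 24 h, after which collagen III was quantified by ELISA. Activity was fitted bidirectionally against DMSO as negative control and baseline.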

Read-out in assay [7]: Epidermal growth factor receptor (EGFR), EGFR (gene 1956)
Description: BSK_hDFCGF_EGFR: BioMAP Diversity Plus: hDFCGF Assay for Epidermal growth factor receptor (EGFR) Biomarker Activity (AID 2283057). To be noted: primary human foreskin fibroblasts; actives raise or lower the signal. A digest of the protocol: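 Dosing human primary skin fibroblasts, then measuring surface EGFR by ELISA at 24 h, gives the endpoint; gains and losses relative to DMSO were fitted in both directions.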

Read-out in assay [8]: Interleukin-8 (IL8), CXCL8 (gene 3576)
The experiment in a line: BSK_hDFCGF_IL8: BioMAP Diversity Plus: hDFCGF Assay for Interleukin-8 (IL8) Biomarker Activity (AID 2283058). The conditions noted are these: primary human foreskin fibroblasts; actives raise or lower the signal. The gist of the method:
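hDFCGF human dermal fibroblasts; 24 h chemical exposure; IL-8 by ELISA; bidirectional curve fit vs DMSO baseline; gain or loss of signal scored.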

A short description of assay [9]: BSK_hDFCGF_Proliferation: Cell Proliferation Assessment in the BioMAP Diversity Plus: hDFCGF Assay (AID 2283059).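 Further: curves fitted for both rise and fall of signal versus DMSO baseline.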 The conditions noted are these: primary human foreskin fibroblasts. The gist of the method: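 Primary human foreskin fibroblasts, sub-confluent; […]; 10% TCA fix, 0.1% SRB stain, A560 total protein. Gain/loss fitted bidirectionally vs DMSO control.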

Read-out in assay [10]: Macrophage colony-stimulating factor (MCSF), CSF1 (gene 1435)
Description: BSK_hDFCGF_MCSF: BioMAP Diversity Plus: hDFCGF Assay for Macrophage colony-stimulating factor (MCSF) Biomarker Activity (AID 2283060). To be noted: primary human foreskin fibroblasts; actives raise or lower the signal. The gist of the method: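 Human foreskin primary fibroblasts were treated with test chemical for 24 h, and M-CSF was then measured by ELISA. Data were fitted bidirectionally against DMSO as the negative control and activity baseline.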

Assay [11] can be described thus: BSK_hDFCGF_SRB: Viability Assessment in the BioMAP Diversity Plus: hDFCGF Assay (AID 2283061).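 Further: cells exposed to compound for 24 h before the read.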 To be noted: primary human foreskin fibroblasts. The gist of the method:
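Human foreskin primary fibroblasts were treated with compound and assessed 24 h after dosing. Total protein was measured by sulforhodamine B staining (0.1% SRB after 10% TCA fixation, 560 nm read) as a cytotoxicity marker, with bidirectional fitting against DMSO baseline.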

Read-out in assay [12]: Monokine induced gamma interferon (MIG), CXCL9 (gene 4283)
The experiment in a line: BSK_hDFCGF_MIG: BioMAP Diversity Plus: hDFCGF Assay for Monokine induced gamma interferon (MIG) Biomarker Activity (AID 2283063). The conditions noted are these: primary human foreskin fibroblasts; actives raise or lower the signal. The gist of the method:
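ELISA read-out of MIG from primary human dermal fibroblasts 24 h post-dosing. Gain or loss of signal fitted bidirectionally, DMSO as baseline.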

Read-out in assay [13]: Matrix Metallopeptidase 1 (MMP1), MMP1 (gene 4312)
Description: BSK_hDFCGF_MMP1: BioMAP Diversity Plus: hDFCGF Assay for Matrix Metallopeptidase 1 (MMP1) Biomarker Activity (AID 2283064). To be noted: primary human foreskin fibroblasts; actives raise or lower the signal. A digest of the protocol: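 MMP1 levels quantified by ELISA 24 h after dosing human dermal fibroblast cultures, with parallel SRB total-protein staining for overt cytotoxicity. Data fitted in both directions against DMSO baseline.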

Read-out in assay [14]: Vascular cell adhesion molecule 1 (VCAM1), VCAM1 (gene 7412)
The experiment in a line: BSK_hDFCGF_VCAM1: BioMAP Diversity Plus: hDFCGF Assay for Vascular cell adhesion molecule 1 (VCAM1) Biomarker Activity (AID 2283065).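 On AC50: VCAM-1 protein level quantified by ELISA after 24 h chemical exposure.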 The conditions noted are these: primary human foreskin fibroblasts; actives raise or lower the signal. The gist of the method:
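Primary human foreskin fibroblasts (hDFCGF system) were dosed with chemical and VCAM-1 was measured by ELISA 24 h later. Bidirectional curve fitting used DMSO as negative control and activity baseline.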

Read-out in assay [15]: Plasminogen activator inhibitor-1 (PAI1), SERPINE1 (gene 5054)
Description: BSK_hDFCGF_PAI1: BioMAP Diversity Plus: hDFCGF Assay for Plasminogen activator inhibitor-1 (PAI1) Biomarker Activity (AID 2283066). To be noted: primary human foreskin fibroblasts; actives raise or lower the signal. The gist of the method: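 Fibroblasts from human foreskin were treated with test chemical. After 24 h, PAI-1 was measured by ELISA. Activity was fitted in both directions relative to DMSO.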

Read-out in assay [16]: Intercellular Adhesion Molecule 1 (ICAM1), ICAM1 (gene 3383)
Description: BSK_KF3CT_ICAM1: BioMAP Diversity Plus: KF3CT Assay for Intercellular Adhesion Molecule 1 (ICAM1) Biomarker Activity (AID 2283067). The conditions noted are these: primary human keratinocytes with fibroblasts; actives raise or lower the signal. A digest of the protocol: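 Human keratinocyte plus foreskin fibroblast primary co-culture was exposed to chemical for 24 h. ICAM-1 was then quantified by ELISA, and the data were fit bidirectionally against DMSO as the negative control and baseline.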

Read-out in assay [17]: Interferon-gamma inducible Protein 10 (IP10), CXCL10 (gene 3627)
The experiment in a line: BSK_KF3CT_IP10: BioMAP Diversity Plus: KF3CT Assay for Interferon-gamma inducible Protein 10 (IP10) Biomarker Activity (AID 2283068). To be noted: primary human keratinocytes with fibroblasts; actives raise or lower the signal. The gist of the method:
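In a primary skin co-culture of keratinocytes and fibroblasts, IP-10 is quantified by ELISA at 24 h after dosing. SRB staining of parallel wells monitors overt toxicity. Curves are fitted both directions against DMSO.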

Assay [18] is described as follows: BSK_KF3CT_SRB: Viability Assessment in the BioMAP Diversity Plus: KF3CT Assay (AID 2283069). The conditions noted are these: primary human keratinocytes with fibroblasts. A digest of the protocol: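 Cytotoxicity was gauged by SRB staining (0.1% SRB, 10% TCA fixation, 560 nm) of parallel cultures at 24 h. The cells were primary human skin keratinocytes co-cultured with fibroblasts, and activity was fitted in both directions against DMSO.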

Read-out in assay [19]: Interleukin-1 alpha (IL1a), IL1A (gene 3552)
The experiment in a line: BSK_KF3CT_IL1a: BioMAP Diversity Plus: KF3CT Assay for Interleukin-1 alpha (IL1a) Biomarker Activity (AID 2283070). The conditions noted are these: primary human keratinocytes with fibroblasts; actives raise or lower the signal. The gist of the method:
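IL-1a was detected by ELISA 24 h after chemical treatment of a co-culture of human skin keratinocytes and foreskin fibroblasts. Gain or loss of signal was fitted against the DMSO baseline.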

Read-out in assay [20]: TIMP metallopeptidase inhibitor 1 (TIMP1), TIMP1 (gene 7076)
Description: BSK_hDFCGF_TIMP1: BioMAP Diversity Plus: hDFCGF Assay for TIMP metallopeptidase inhibitor 1 (TIMP1) Biomarker Activity (AID 2283062). The conditions noted are these: primary human foreskin fibroblasts; actives raise or lower the signal. A digest of the protocol:
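Primary human foreskin fibroblasts in the hDFCGF system were dosed with compound for 24 h, then TIMP-1 was measured by ELISA. Activity was fitted bidirectionally relative to DMSO control; parallel SRB staining assessed cytotoxicity.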

The structures appear in SMILES notation. Some structures have more than one record in an assay (separate samples or runs), and their calls can disagree. Calls of active or inactive are those of the source. How the source made its calls: active means hit-call score of the fitted dose curve at least 0.9, where 1 is the maximum; inactive means score below 0.9.

With `OCC1CO1` (stereo not drawn), the outcome in [1], in assay [2], in assay [3], in assay [4], in [5] and in assay [6] was inactive. Further, the outcome in [7], in assay [8], in [9], in [10], in [11] and in [12] was inactive. Also, the result in assay [13], in assay [14], in assay [15], in assay [16], in [17] and in [18] was inactive. Besides, the result in [19] was inactive.

For orientation: AC50 means the midpoint of the concentration-response curve, whichever way the signal moves. `O=C(O)C(F)(F)C(F)(F)C(=O)O`: the result in [1], in assay [2], in assay [3], in assay [4], in assay [5] and in assay [6] was inactive. Moreover, the outcome in [7], in assay [8], in [10], in assay [20], in [12] and in [13] was inactive. For the same molecule, the outcome in assay [14], in assay [15], in assay [16], in assay [17], in assay [18] and in [19] was inactive. Moreover, the AC50 is 17.2 µM (active) in assay [3] and 14.1 µM (active) in [12].

On to `N#Cc1cc([N+](=O)[O-])ccc1N`, for which the outcome in assay [1], in assay [2], in [3], in assay [4], in assay [5] and in [6] was inactive. For the same molecule, the result in assay [7], in assay [8], in [9], in assay [10], in assay [20] and in assay [12] was inactive. Also, the result in [13], in assay [14], in [15], in [16], in assay [17] and in assay [18] was inactive. In addition, the outcome in assay [19] was inactive.

For the molecule `O=S(=O)(F)C(F)(F)C(F)(F)C(F)(F)C(F)(F)C(F)(F)C(F)(F)C(F)(F)C(F)(F)F`, the result in [1], in assay [2], in [3], in assay [4], in assay [5] and in assay [6] was inactive. Moreover, the outcome in [7], in [8], in [9], in assay [10], in assay [12] and in assay [13] was inactive. Besides, the result in assay [14], in assay [15], in assay [16], in assay [17], in assay [18] and in assay [19] was inactive.

With `O=c1ssc(Cl)c1Cl`, the result in [1] was inactive. The AC50 in assay [2] was 6.61 µM (active); in assay [3], 3.7 µM (active); in assay [4], 6.83 µM (active); in assay [5] it was 4.48 µM (active); in assay [6], 8.15 µM (active); in assay [7] it was 3.16 µM (active). In addition, the AC50 in [8] is 13.1 µM (active); in assay [9], 0.577 µM (active); in assay [10] it was 3.29 µM (active); in [12], 5.86 µM (active); in assay [13], 4.13 µM (active); in assay [14], 4 µM (active). The concentration at half-maximal activity (AC50) in assay [15] was 4.05 µM (active); in assay [16] it was 5.46 µM (active); in assay [17], 7.06 µM (active); in assay [18], 2.83 µM (active); in assay [19], 3.02 µM (active).

As to `CCCCN(CCCC)N=O`, the result in assay [1], in assay [2], in [3], in assay [4], in assay [5] and in [6] was inactive. In addition, the outcome in assay [7], in assay [8], in [9], in assay [10], in assay [11] and in assay [12] was inactive. Moreover, the result in assay [13], in [14], in [15], in [16], in [17] and in assay [18] was inactive. The result in assay [19] was inactive.
